The values below come from ChEMBL document CHEMBL3988442, “University of Dundee, Small-Polar-MMV Screening Library” (2021).

The campaign covered roughly 48,000 compounds. About 13,000 (27%) showed an effect of 50% or more. This is one part of the list.

This experiment deals with Wolbachia pipientis. The experiment in a line: Anti-Wolbachia Cell-Based Screen. The format is functional. Further details: scale not given: in the data most compounds retested in dose-response had high values. As to conditions: 5 µM.
Turning to `O=C(CN1CCCS1(=O)=O)Nc1cccc(COC2CCCCC2)c1`, the “Percent Effect” value is 13.44%.
Consider `Cc1cc(NC(=O)CN2CCCC(Cn3cncn3)C2)on1` (centres undefined), for which the “Percent Effect” value was 0.4633%.
Regarding `CS(=O)(=O)c1ccc(NC(=O)NCc2ccc3c(c2)CCC3)cn1`, the “Percent Effect” value was 2.355%.
In the case of `CN(C)CCN(Cc1cccc(C(F)(F)F)c1)C(=O)c1cc[nH]n1` it was 1.923%.
Consider `c1cncc(N2CCC(c3ccncc3)CC2)c1`, for which the “Percent Effect” value was 81.68%.
Turning to `COc1cccc(CC(=O)N2CC[C@H]3[C@@H]2CCC(=O)N3C)c1`, the “Percent Effect” value is -18.88%.
Under `O=S(=O)(N[C@H]1CC[C@H]1NC1Cc2ccccc2C1)c1cccnc1` stands 1.504%; under `O=C(CCNc1ncc2c(n1)CCN2c1ccccc1)N1CCCC1`, 15.12%; under `NC(=O)CC1CCCN(c2cncc(SCc3ccccc3)n2)C1` (centres undefined), 107.6%.
In the case of `CC(C)n1cnc2c1C(C(=O)N(C)C)N(Cc1ccccc1)CC2.O=C(O)C(F)(F)F` (centres undefined) it was -8.577%; in that of `c1ccc(CCCN2CCOC(Cn3cccn3)C2)cc1` (centres undefined), 128.6%.
Turning to `CNC(=O)c1cccc(NC(=O)CN2CCN(S(C)(=O)=O)CC2)c1`, the “Percent Effect” value is on record as 1.111%.
On to `CC(C)N(C)Cc1nnc2n1CCCN(C(=O)C1CCCO1)C2` (centres undefined), for which the “Percent Effect” value is -11.05%.
In the case of `O=C(CCn1cncn1)N1CCCC1c1noc(C2CC2)n1` (centres undefined) it was 89.8%.
Consider `COc1cccc(CN2CCC3(CC(Nc4ccncn4)C3)C2)c1F` (centres undefined), for which the “Percent Effect” value is 97.57%.
In the case of `COc1cc2nc(C)sc2cc1NC(=O)CN(C)C(C)C` it was -15.43%; in that of `CCN(Cc1cc(Cl)ccc1OC)Cc1nccn1C`, -15.12%.
For `CS(=O)(=O)N1CC[C@]2(O)CCN(c3ccnc(N)n3)C[C@@H]2C1`, the “Percent Effect” value is recorded as -18.71%.
Under `CCC1CCCCN1Cc1ncc(-c2ccc(OC)cc2)o1` (centres undefined) stands -15.61%.
In the case of `CCc1ccc(C2CC(=O)Nc3n[nH]cc32)o1` (centres undefined) it was 13.18%; in that of `CC(c1nc(C2CC2)no1)N1CCN(Cc2ccc(C#N)cc2)CC1` (centres undefined), 26.07%.
Under `CN(C)CC(=O)N1CCC2(CCc3ccc(-c4ccncc4)cc32)CC1.O=C(O)C(F)(F)F.O=C(O)C(F)(F)F` stands -5.921%; under `Cc1ocnc1C(=O)N1CCC2(CC1)c1nc[nH]c1CCN2CC(C)C`, 6.768%.
For `NCC(=O)N1CCC(c2cncc(Oc3cccnc3)n2)CC1`, the “Percent Effect” value worked out at 115.4%.
Under `CCOC(=O)N1CCN(C(=O)c2sc(-c3ccccc3)nc2C)CC1` stands -9.068%.
For the molecule `CN1CCO[C@@H]2CN(C(=O)COc3cccc(Cl)c3)C[C@@H]2C1.O=C(O)C(F)(F)F`, the “Percent Effect” value is -8.699%.
Under `O=C(CN1C(=O)CCC1=O)N1Cc2cncnc2C1` stands 12.03%; under `O=C1NCCN(C(=O)c2cn3ccsc3n2)C1c1cccc(F)c1` (centres undefined), -4.51%; under `Cn1cncc1CNC1CC2(CCN(S(C)(=O)=O)CC2)c2ccccc21.O=C(O)C(F)(F)F` (centres undefined), -9.896%.
Under `COCCN1C(=O)[C@H]2CC[C@@H]1CN(c1nccc(C)n1)C2` stands 1.615%; under `CCc1cc(CNC(=O)N(C2CC2)C(C)c2ccco2)on1` (centres undefined), -6.882%; under `Cc1nn(CCC#N)c(C)c1CCC(=O)N(C)C.Cl`, 11.54%.
In the case of `CCCc1nc(CN2CCc3c(ncn3C3CC3)C2)cs1` it was 72.74%; in that of `Cc1cc(N2CCOC(c3ccncn3)C2)ncn1` (centres undefined), 99.32%; in that of `CC(c1cccc(S(N)(=O)=O)c1)N(C)CCOC(C)(C)C` (centres undefined), 105.4%.
Take `CCS(=O)(=O)N1CCC(Nc2ccc(C#N)cc2F)CC1`: the “Percent Effect” value is listed as 19.57%.
In the case of `Cc1cnn(CCNC(C)C(=O)Nc2ccc(Cl)cn2)c1` (centres undefined) it was -21.66%; in that of `CCOc1ccc(C(=O)N2CCC(Oc3ccccc3)(C(=O)O)CC2)o1`, -0.9818%.
Turning to `O=C(O)C(F)(F)F.O=C(O)C(F)(F)F.c1cnn(CCCO[C@@H]2CC[C@H]3[C@H]2OCCN3CC2CCOCC2)c1`, the “Percent Effect” value was found to be 107.9%.
Turning to `C[C@H](O)CNc1cc(-c2ccccc2)ncn1`, the “Percent Effect” value was found to be 111.5%.
Consider `CC(C)c1noc(CCC(=O)Nc2cc(C(F)(F)F)c[nH]c2=O)n1`, for which the “Percent Effect” value is listed as -36.07%.
Take `COCc1ccc(C(=O)N2CC[C@@](O)(COC)C(C)(C)C2)o1`: the “Percent Effect” value was 3.183%.
In the case of `NC(=O)C1CCN(C(=O)NCCOc2ccc3c(c2)OCO3)C1` (centres undefined) it was 88.72%.
In the case of `CN1C[C@@H](n2cnc(-c3ccccc3)c2-c2nccn2C)C[C@H]1C(=O)O` it was -7.865%; in that of `CCC(NCc1ncc[nH]1)c1nc(C(F)(F)F)cs1` (centres undefined), -16.74%.
Under `CN(C)c1ccc(CN2CCC(C(O)Cc3ccccc3)CC2)cn1` (centres undefined) stands 1.983%.
`O=C(NCC1(c2cccc(F)c2)CC1)N1CCC2(CCOC2)C1` (centres undefined): the “Percent Effect” value was -9.611%.
For the molecule `CN1C(=O)CC(C(=O)O)C12CCN(Cc1ccc(Cl)c(F)c1)CC2` (centres undefined), the “Percent Effect” value worked out at -9.63%.
Consider `Clc1cncc(NCc2cccc(COC3CCOCC3)c2)n1`, for which the “Percent Effect” value is -1.49%.
Under `Cc1ccccc1CSc1ncccc1C(=O)N(C)C` stands 111%.
In the case of `CCS(=O)(=O)CCSc1ccc(Cl)cc1` it was 82.02%; in that of `Cc1ccnn1CCC(=O)N1CCCC[C@]2(C)NC(=O)CCC[C@H]12`, 63.73%; in that of `O=C(Nc1ccc(N2CCOCC2)nc1)N1CCc2sccc2C1`, -5.037%.
Under `O=C(NC1CCCN(c2ccc(OC(F)F)cc2)C1)c1c[nH]nn1` (centres undefined) stands -1.773%; under `Cn1ncc2c(N[C@H]3CCCC[C@@H]3O)nc(C(C)(C)C)nc21`, 2.356%.
Take `CN(C)C(=O)N1CCOCC2(CCN(c3ncccn3)C2)C1.O=C(O)C(F)(F)F` (centres undefined): the “Percent Effect” value was -1.009%.
Under `Cc1nnc(CN2CCC(Oc3ccc(C)c(C)c3)CC2)o1` stands -18.16%; under `O=C(O)C(F)(F)F.O=C(c1c[nH]cn1)N1CCC(F)(F)C2(CCN(c3cnccn3)C2)C1` (centres undefined), -14.15%; under `Cc1cc(I)c2c(c1)C(=O)C(CN1CCCC1)(CN1CCCC1)CO2`, 118.1%.
As to `O=C(Cn1cc(-c2ccccc2)cn1)N1CCNC1=O`, the “Percent Effect” value turned out to be 110%.
In the case of `COc1ccc2c(c1)C(=O)N(C)C1(CCN(CC3CC3)CC1)N2` it was -12.56%.
In the case of `CCCn1ncc(CN(Cc2ccsc2)Cc2ccco2)c1C` it was -9.54%; in that of `COc1cccc(COCC(=O)NC(C(N)=O)c2ccccc2F)c1` (centres undefined), 9.878%; in that of `O=C(CCCn1cncn1)N1CCCC1c1nc(-c2ccccc2)no1` (centres undefined), 16.9%.
